Screens: PubChem BioAssay, National Center for Advancing Translational Sciences (NCATS)
Compounds with a hit are over-represented: about 5.3% of the library has one in this group of screens.
Six1-Eya2 blk = inhibitors of human Six1/Eya2 interaction; Q15475+O00167; AlphaScreen GST-Six1/His-Eya2 binding, biochemical; hits give low values; activity change, % (concentration not given with the values); hit rate 0.56% among 360,000; AID 651725; in the data active means activity change below about -65%; inconclusive means mostly about -30% to -63%
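GST-Six1 + His-Eya2 (5X stock: 250/500 nM); Tris pH 8.0, 300 mM NaCl, 0.05% BSA, 0.02% Tween 20; GSH donor/Ni acceptor beads; 1 h 37 °C dark; AlphaScreen readout.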
TDP1 block = TDP1 (human) enzyme inhibition | Q9NUW8 | hit rate 0.28% among 350,000 | Potency, µM (doses to about 130 µM), most hits filed as inhibitors | recombinant TDP1, AlphaScreen DNA substrate cleavage; further: nearly all actives have a fitted effect of over 40% in size
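E. coli-derived human Tdp1, 1 nM final. Cpd preinc 15 min RT; substrate 15 nM final, 5 min RT; AS bead mix 10 ug/ml final, 10 min RT. Signal loss = tyrosine-FITC cleavage. No-enzyme wells = max signal.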
HP1b chromo inh = HP1-beta chromodomain-methylated histone interaction inhibition | AID 540317 | hit rate 0.56% among 390,000 | P83916 | AlphaScreen HP1-beta / biotin-H3K9me3 peptide binding | Potency, µM (doses to about 114 µM), actives largely listed as inhibitors; further: nearly all actives have a fitted effect of over 70% in size
Target sequence (P83916 whole entry, looked up): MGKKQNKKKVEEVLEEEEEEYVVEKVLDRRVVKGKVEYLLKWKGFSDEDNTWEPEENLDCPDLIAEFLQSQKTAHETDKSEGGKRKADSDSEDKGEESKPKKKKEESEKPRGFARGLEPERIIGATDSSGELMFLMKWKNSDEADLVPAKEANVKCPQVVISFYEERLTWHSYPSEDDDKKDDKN
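AlphaScreen: HP1-beta (50 nM) preformed 30 min with biotin-H3(1-18)K9me3 peptide (50 nM) in PBS pH 7.4, 0.01% Tween-20. Compound added for 30 min at RT, then streptavidin donor/nickel chelate acceptor beads (10 ug/mL) for 30 min.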
BAZ2B block = blocks human BAZ2B; Q9UIF8; AlphaScreen BAZ2B-H3K14Ac peptide displacement; Potency, µM (series often up to 114 µM), usual class: inhibitors; hit rate 4.4% among 360,000; AID 504333; further: nearly all actives have a fitted effect of over 60% in size
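AlphaScreen displacement of biotin-H3(5-23)K14Ac peptide (50 nM final) from BAZ2B (50 nM final) in PBS pH 7.4, 0.01% Tween-20; complex preformed 30 min RT, then compounds (top 110 uM) 30 min RT, beads 20 min dark.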
JMJD2A Tudor inh = blocks the human JMJD2A Tudor domain. O75164. AlphaScreen JMJD2A-Tudor / H3K4me3 peptide binding. Potency, µM (titrated, usually from 114 µM), hits mostly inhibitors. hit rate 4.4% among 390,000. AID 504339; further: nearly all actives have a fitted effect of over 50% in size
CtBP-E1A inh = CtBP/E1A binding inhibition | hit rate 0.49% among 340,000 | AlphaScreen GST-E1A/His-CtBP binding, 1536-well; hits give low values | activity change, % (no concentration beside the values); in the data active means activity change below about -65%; inconclusive means mostly about -30% to -63%
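In 5 uL wells, 23 nL compound meets equimolar GST-E1A and His-CtBP (5X stock 125 nM each) for 2 h, 37 °C. Beads (5X, 50 ug/mL) then 1 h, 37 °C, dark.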
A number is an active result; . = inactive; ? = inconclusive; / = no result shown; [ ] = another dose, or the depositor's remark. Unless noted, the call rests on the fitted dose curve; in most records, active means well fitted inhibition curve with a large enough effect; inconclusive means small, poorly fitted or top-dose-only effect; inactive means no such curve, though single readings can be large or run the other way.

SMILES | Six1-Eya2 blk | TDP1 block | HP1b chromo inh | BAZ2B block | JMJD2A Tudor inh | CtBP-E1A inh
CCc1c(C)c(C#N)c2[nH]c3ccccc3n2c1=S | . | . | 20µM | 35.5µM | 5.62µM | .
CCn1c(=O)n(CC)c2cc(N3CCCC3)c(NC(=O)c3ccccc3OC)cc21 | . | . | ? | 45µM | ? | .
CCOC(=O)C1CCCN(CC(O)COc2ccc(OC)cc2C(C)(C)C)C1 (stereo not drawn) | . | . | 7.9µM | 50µM | ? | .
COC(=O)c1ccc(/C=N/N2CCN(Cc3ccc(Cl)cc3)CC2)cc1 | . | / | . | . | . | .
N#C/C(=C/c1ccc(N2CCOCC2)o1)c1ccc(Cl)cc1 | . | . | . | 45µM | 56µM | .
N#Cc1c(N)sc(=S)c2c1CCCCC2 | . | 10µM | . | 50µM | 45µM | .
C=CCc1ccc(OCCCOc2ccc(C)cc2OC)c(OC)c1 | . | . | . | . | .[11.4 µM] | .
Cn1c(N)c(C#N)c2c(c1=S)CSC(C)(C)C2 | . | . | . | . | 79µM | .
O=C(NC(=S)Nc1ccccc1N1CCCC1)c1ccc(F)cc1 | ? | . | 50.1µM | 25.1µM | 35.5µM | ?
CCc1ccc(OCc2ccccc2C(=O)Nc2ccc3nc(C)cc(N)c3c2)cc1 | / | . | / | / | / | /
O=S(=O)(NCC(c1ccco1)N1CCc2ccccc21)c1ccccc1 (stereo not drawn) | . | .[0.505 µM] | ? | 40µM | ? | .
CC(=O)Nc1cc2c(cc1C(=O)c1ccccc1)OCCO2 | . | . | . | . | . | .
COc1ccccc1CNC(=O)c1ccccc1C(=O)NC(CC(C)C)C(=O)NCc1ccccc1OC (stereo not drawn) | . | / | . | ? | 35.5µM | .
CC(C)CNc1cc(NC2CCCCC2)c2c3c(onc13)-c1ccccc1C2=O | / | . | ? | 25.1µM | 28.2µM | /
CCN(CC)c1ccc(NC(=O)/C=C/c2cc(Br)ccc2OC)cc1 | ? | . | ? | 8.91µM | 3.98µM | ?
Cc1c(Cl)cccc1-n1c(-c2cccnc2)n[nH]c1=S | . | . | . | . | 35µM | .
Clc1ccc2c(N3CCCC3)ccnc2c1 | . | . | . | . | . | .
COCOc1cc(OC)ccc1C(=O)/C=C\c1ccc2c(c1)OCO2 | / | .[21 µM] | / | / | / | /
CC(C)(C)c1ccc(C(=O)NCCCn2ccnc2)cc1 | . | / | . | . | . | .
COc1cc(/C=N/N=C(\N)c2nonc2N)ccc1O | . | . | . | . | . | .
CCn1c(CCNC(=O)c2cccs2)nnc1SCC(=O)Nc1nc(-c2ccccc2)cs1 | . | . | . | . | . | .
COc1ccc2c(CC(=O)OCC(=O)Nc3ccc4c(c3)OCO4)coc2c1 | . | . | ? | ? | 20µM | .
C[C@H]1C(c2cccc(Cl)c2)=NN(c2ccccc2)[C@@H]1CO | / | 40µM | / | / | / | /
O=C(Nc1ccc(S(=O)(=O)Nc2cnc3ccccc3n2)cc1)c1cc(F)c(F)cc1Cl | . | / | . | . | 79µM | .
CCCC[C@]12Cc3cc(C#N)ccc3C(O1)c1c(c3ccccc3oc1=O)O2 | / | / | / | .[22.9 µM] | / | /
SMILES | Six1-Eya2 blk | TDP1 block | HP1b chromo inh | BAZ2B block | JMJD2A Tudor inh | CtBP-E1A inh
CCOc1ccc(/C=C2\SC(=O)N(c3ccc(O)cc3)C2=O)cc1OC | . | . | . | . | . | .
COCCN=C1N[C@@H](c2cccc(C(F)(F)F)c2)C(C(=O)OC)=C(C)N1Cc1ccccc1 | . | / | . | . | ? | .
Cc1nn2c(=S)[nH]nc2[nH]c1=O | . | . | . | / | 28µM | .
COc1ccc(-n2nc3ccc(NC(=O)c4ccc(C#N)cc4F)cc3n2)cc1Cl | / | . | . | . | . | /
COc1ccc2c(CC(=O)OCC(=O)Nc3ccc(C)cc3)coc2c1 | . | . | . | 50µM | . | .
COc1cc(SC)ccc1C(=O)N1CCN(Cc2ccc3c(c2)OCO3)CC1 | . | / | . | . | . | /
CCOc1ccc(NC(=O)c2cc3ccccc3cc2O)cc1 | . | / | . | 56.2µM | 79.4µM | /
O=C(NC1CC1)c1ccc(Cn2c(SCc3ccccc3F)nc3cccnc32)cc1 | / | . | . | . | . | /
